Most compounds without a hit are left out; they make up all but 1.2% or so of the library.
TRPV1 agonist – agonists of human vanilloid receptor 1 (TRPV1). TRPV1-expressing cells, Fluo-8 calcium influx, agonist mode. activation, % at 8.33 µM. 0.19% of 320,000 active; in the data active = activation above about 80%; inconclusive = between about 30% and that limit
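Fluo-8 calcium influx in TRPV1-expressing cells, kinetic read (ex 480/em 520 nm). Compound added and read 3 min for agonist activity, followed by capsaicin at EC20 final and 2 min further read for enhancement.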
TRPV1 potentiator – enhances activation of the human vanilloid receptor TRPV1; 0.02% of 320,000 active; potentiation, % at 8.33 µM; TRPV1-expressing cells, Fluo-8 calcium influx, capsaicin EC20 potentiation; Q8NER1; in the data active = potentiation above about 80%; inconclusive = between about 30% and that limit
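TRPV1-expressing cells were cultured overnight at 35.5C and loaded with Fluo-8 calcium dye for 40 to 90 min at room temperature. After a 10 s baseline, compound was added and calcium influx was read kinetically for 3 min (ex 480/em 520 nm).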
KCNH2 3.1 block – blocks the human KCNH2 3.1 channel isoform | U2OS KCNH2 3.1, thallium flux FluxOr; stronger effect = lower value | activity change, % (tested at about 1.8 µM) | 0.95% of 340,000 active | AID 720553;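 active = maximum activity change below -70%; inconclusive = maximum activity change from -70% to -50%; inactive = maximum activity change above -50%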;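 also: thallium influx rate constant from kinetic fluorescence after stimulation buffer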
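FluxOr-based Tl+ influx in U2OS cells transduced with KCNH2 3.1 virus; rate constants normalized to DMSO controls.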
hERG WT inh – KCNH2 (human, wildtype) channel inhibition. Q12809. U2OS, BacMam KCNH2, thallium flux FluxOr; stronger effect = lower value. activity change, % at 1.84 µM. 0.37% of 340,000 active. AID 720551;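 active = maximum activity change below -70%; inconclusive = maximum activity change between -70% and -50%; inactive = maximum activity change above -50%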
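U2OS cells transduced with wild-type KCNH2 virus are loaded with FluxOr dye for 45 min, and thallium flux is measured in kinetic reads before and after stimulation buffer. Rate constants are normalized to DMSO controls.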
Each line names hits and unclear results; the compound was inactive in the other large screens.

CCOC(=O)[C@H]1[C@H]2COc3ccccc3[C@@H]2N2C(=O)c3cc(OC)ccc3NC(=O)[C@@]12C	TRPV1 agonist inconclusive
O=C(COC(=O)/C=C/c1ccc(OC(F)F)cc1)Nc1cccc(S(=O)(=O)N2CCCC2)c1	KCNH2 3.1 block -84.5
CCn1c(SCC(=O)Nc2sc(C)c(C)c2C#N)nnc1C(C)C	none
CN(C)CCNC(=O)c1cc2c(s1)-c1ccc(Cl)cc1SC2	KCNH2 3.1 block -81, hERG WT inh -113
Clc1ncccc1-c1nnn(-c2ccccc2Br)n1	none
Cc1cc(C)cc(NC(=O)CN2CCN(CCN=CC3=C(O)CC(C)(C)CC3=O)CC2)c1	KCNH2 3.1 block -93
O=C(NC1CCCC1)C1CCCN1C(=O)Nc1ccccc1 (stereo unspecified)	KCNH2 3.1 block -86.7
O=C(/C=C/c1ccco1)Nc1cccc(S(=O)(=O)N2CCOCC2)c1	hERG WT inh -106.7
CN(C)C1=NCCN1CCC1CCCC1	KCNH2 3.1 block -109
CC(=O)Nc1ccc(Nc2ncnc3c2cnn3-c2cccc(C)c2)cc1	none
O=C(c1cc(-c2cccc(O)c2)on1)N1CCCCC1	none
COc1ccc(/C=C/C(=O)Nc2cccc(S(=O)(=O)N3CCOCC3)c2)cc1OC	none
O=C(C1CCN(S(=O)(=O)c2ccc(-n3cnnn3)cc2)CC1)N1CCCCC1	none
Cc1nc(-c2cccs2)sc1C(=O)O	hERG WT inh -96
O=C(COc1ccc(-c2ccccc2)cc1)N1CCN(S(=O)(=O)Cc2ccccc2)CC1	KCNH2 3.1 block -75
Clc1nc2ccccc2cc1-c1nnn(-c2ccccc2Br)n1	hERG WT inh -73 (no result: TRPV1 agonist, TRPV1 potentiator)
Cc1cc(C)c2c(CN3CCN(C/C=C/c4ccccc4)CC3)cc(=O)oc2c1	KCNH2 3.1 block -87, hERG WT inh -101
COc1ccc(N2CCN(CCCNC(=O)c3ccc(CS(=O)(=O)c4ccc(Cl)cc4)o3)CC2)cc1	KCNH2 3.1 block -99
COC(=O)c1ccc(NC(=O)c2ccc3c(c2)NC(=O)C2CCCN32)cc1 (stereo unspecified)	none (no result: KCNH2 3.1 block, hERG WT inh)
CCC(C)[C@H](N)c1cn([C@@H](Cc2cc3ccccc3[nH]2)C(=O)N2CCNCC2)nn1 (stereo partly specified)	hERG WT inh -252
CCOc1ccc(CN2CCC(Cc3ccccc3)CC2)cc1	KCNH2 3.1 block -92, hERG WT inh -85
CCOC(=O)C1(Cc2ccccc2)CCCN(CCCn2cccn2)C1 (stereo unspecified)	none
COc1cc(SC)ccc1C(=O)Nc1ccc(C)cc1	none
Cc1ccc(/C([O-])=C(/C(=S)NCc2ccccc2)[n+]2cccc(CO)c2)cc1[N+](=O)[O-]	hERG WT inh -74
CCC(C)c1ccccc1N1CC(C(=O)Nc2ccc(C)c(S(=O)(=O)N3CCOCC3)c2)CC1=O (stereo unspecified)	KCNH2 3.1 block -73
Cc1cc(OCCN2CCC(Cc3ccccc3)CC2)ccc1[N+](=O)[O-]	KCNH2 3.1 block -71
Cc1ccc(C)c(S(=O)(=O)N2CCNCC2)c1	none
O=C(Nc1ccc(S(=O)(=O)N2CCOCC2)cc1)c1ccc(S(=O)(=O)N2CCOCC2)cc1	TRPV1 agonist inconclusive
Cc1ccc(OCCSc2nc(NC(C)C)nc(NC(C)C)n2)cc1	KCNH2 3.1 block -76
Cc1coc2c(C)c3oc(=O)c(CCC(=O)NCCCN4CCOCC4)c(C)c3cc12	none
Cc1ccc(OCCSc2nc3ccccc3n2CC(=O)O)cc1C	TRPV1 potentiator 95
Cn1c(C(=O)N2CCN(c3ccc([N+](=O)[O-])cc3)CC2)cc2c(=O)[nH]c3ccccc3c21	KCNH2 3.1 block -96, hERG WT inh -71
Cc1cc(C(=O)CSc2nn3c(=O)c(C(C)(C)C)nnc3s2)c(C)n1C	none
CCN(CC)C(=O)C1=C(C)N(CCC2=CCCCC2)C(=O)C(CC(=O)NC(c2ccccc2)c2ccccc2)C1 (stereo unspecified)	hERG WT inh -88 (no result: TRPV1 agonist, TRPV1 potentiator)
O=C1/C(=C/c2ccccc2)CCc2ccc(Cl)nc21	none (no result: TRPV1 agonist, TRPV1 potentiator)
CN(C)C(=S)N=c1ssc(=S)n1Cc1cccnc1	none (no result: TRPV1 agonist, TRPV1 potentiator)
COc1ccccc1OCC(=O)Nc1oc(-c2ccccc2)c(-c2ccccc2)c1C#N	none
Cc1ccc(CCNC(=O)C2CC(=O)N(C3CCCCC3)C2)cc1 (stereo unspecified)	none
O=c1[nH]c(=S)[nH]c2nccnc12	none (no result: TRPV1 agonist, TRPV1 potentiator)
Cc1ccc(-c2nc(NC(=O)c3nn(C)cc3[N+](=O)[O-])sc2C)cc1C	KCNH2 3.1 block -82
COc1cc(NC(C)CCCN)c2nc(C)ccc2c1Oc1ccc(F)cc1 (stereo unspecified)	none (no result: TRPV1 agonist, TRPV1 potentiator)
CN(C)c1ccc(-c2nnn(Cc3ccccc3Br)n2)cc1	KCNH2 3.1 block -93
C[C@H]1CN([C@@H](C)CO)C(=O)c2cc(Br)cnc2O[C@H]1CN(C)Cc1ccc(Oc2ccccc2)cc1	none (no result: TRPV1 agonist, TRPV1 potentiator)
COc1ccccc1N(C)S(=O)(=O)c1ccc(C(=O)N(C)Cc2cccc(F)c2)cc1	none (no result: TRPV1 agonist, TRPV1 potentiator)
Cc1ccc(S(=O)(=O)N2CCCN(C(C)c3nc4ccccc4c(=O)[nH]3)CC2)cc1 (stereo unspecified)	hERG WT inh -280.2
Cc1[nH]n(-c2ccc([N+](=O)[O-])cc2)c(=O)c1C=NCCN1CCN(C(=O)c2ccc(F)cc2)CC1	none
COc1ccc(N2CCN(C(=O)c3ccc(CNS(=O)(=O)c4ccc(C)cc4)cc3)CC2)cc1	none
Cc1cc(C(=O)Nc2ccc([N+](=O)[O-])cn2)cs1	TRPV1 agonist 83
CCn1c(NCc2ccccc2NS(=O)(=O)c2ccc(C)cc2)nc2ccccc21	none
CN1CCN(C(=O)C(=O)c2cn(CC(=O)N3CCOCC3)c3ccccc23)CC1	none (no result: TRPV1 agonist, TRPV1 potentiator)
Cc1ccc(C(=O)Cc2ccccc2)cc1	none (no result: TRPV1 agonist, TRPV1 potentiator)
COc1ccc(CCNC(=O)C(=O)NCC2OCCN2S(=O)(=O)c2cc(F)ccc2F)cc1OC (stereo unspecified)	none
COc1ccc(NC2CCCN(C(=O)CCc3ccccc3F)C2)cc1 (stereo unspecified)	TRPV1 agonist 81
Cc1ccc(N2CCN(/N=C/c3c(C)nn(-c4ccccc4)c3Cl)CC2)cc1	KCNH2 3.1 block -90 (no result: hERG WT inh)
CNC(=O)C(=O)NCC1OCCN1S(=O)(=O)c1ccc(C)cc1 (stereo unspecified)	hERG WT inh -207
CCOC(=O)c1c(C)nc2sccn12	KCNH2 3.1 block -95
CCn1c(NCc2cc(Br)ccc2NS(=O)(=O)c2ccc(C)cc2)nc2ccccc21	KCNH2 3.1 block -82
Cc1cc(NC(=O)c2ccc(-c3ccccc3F)o2)no1	TRPV1 agonist inconclusive, KCNH2 3.1 block -198
CSCCC(NC(=O)c1ccco1)C(=O)NCCc1ccc(Cl)cc1 (stereo unspecified)	none (no result: TRPV1 agonist, TRPV1 potentiator)
c1nc(SSc2ncnc3nc[nH]c23)c2[nH]cnc2n1	none (no result: TRPV1 agonist, TRPV1 potentiator, KCNH2 3.1 block)
CCc1cc2cc(C)cc(C)c2[nH]c1=S	KCNH2 3.1 block -95.9
